DAX1 inh-1 = NR0B1 (DAX1) inhibition; inhibition, % at 6.75 µM; HEK293 Gal4-DAX1 luciferase reporter, luminescence; AID 504766; P51843; actives 0.99% (n = 340,000);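 active = inhibition above the mean over all tested compounds plus 3 SD, cut at about 4.2% in these data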;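 note: inhibition shows as a rise in luminescence from relieved DAX1 repression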
hcDAF-12 act = activates DAF-12 receptor from parasite H. contortus; AID 652067; activation, % at 6.8 µM; actives 1.4% (n = 370,000); HEK293 hcDAF-12 lit1-tk-luc reporter, luminescence; 0% DMSO, 100% Δ7-dafachronic acid;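 active = activation above the mean of all tested compounds plus 3 SD, cut at about 5.5% in these data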
ssDAF-12 act = S. stercoralis DAF-12 activation, primary screen; HEK293 ssDAF-12/GRIP1 lit1-tk-luc reporter, luminescence; % of 3 µM dafachronic acid response; activation, % at 6.8 µM; actives 1% (n = 370,000);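 active = activation above the mean over all tested compounds plus 3 SD, cut at about 0.9% in these data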
PolyA inh = blocks polyadenylation in yeast reporter cells; S. cerevisiae SKY197-pL101 polyadenylation reporter, beta-gal luminescence; efflux-impaired pdr1/pdr3 knockout yeast; score 100 = 6 SD above DMSO; activity score, % at 12 µM; actives 0.02% (n = 300,000); AID 1875;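 active = lowest replicate activity score at least 50, where 100 means six control SD above control mean; inconclusive = lowest score under 50 but half or more replicates reach 50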;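 note: yeast exposed to compound for 9 h at 30 °C; higher score means more reporter readthrough which indicates perturbed polyadenylation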
DAX1 inh-2 = blocks DAX1 repression of SF-1 activated StAR promoter; HEK293T StAR-luciferase reporter, SF-1/DAX-1 repression relief; inhibition, % at 6.8 µM; actives 1.1% (n = 370,000); AID 652010;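 active = inhibition above the mean over all tested compounds plus 3 SD, cut at about 3.6% in these data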;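 note: higher inhibition means more luminescence from relief of DAX-1 repression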
hgDAF12 agonist = hgDAF-12 agonism, primary luciferase screen. HEK293 GAL4-hgDAF12 UAS-luciferase reporter, agonist luminescence; normalized to butyrate control. AID 687014. actives 1.8% (n = 370,000). activation, % at 6.8 µM;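 active = activation above a cutoff set at the mean of all screened compounds plus 3 SD, cut at about 10% in these data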
LXR ag = LXR-beta agonism as hcDAF-12 counter-screen; shares compounds with hcDAF-12 act; 3,400 tested, under 10 active; activation, % at 6.8 µM; AID 743027; HEK293 Gal4-LXR tk-luc reporter, luminescence, 24 h; normalized: DMSO 0%, positive control 100%;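 active = mean percent activation of the reporter above a cutoff set as the average over tested compounds plus their standard deviation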
Target sequence (P55055 whole entry, looked up, the tested form may be a part): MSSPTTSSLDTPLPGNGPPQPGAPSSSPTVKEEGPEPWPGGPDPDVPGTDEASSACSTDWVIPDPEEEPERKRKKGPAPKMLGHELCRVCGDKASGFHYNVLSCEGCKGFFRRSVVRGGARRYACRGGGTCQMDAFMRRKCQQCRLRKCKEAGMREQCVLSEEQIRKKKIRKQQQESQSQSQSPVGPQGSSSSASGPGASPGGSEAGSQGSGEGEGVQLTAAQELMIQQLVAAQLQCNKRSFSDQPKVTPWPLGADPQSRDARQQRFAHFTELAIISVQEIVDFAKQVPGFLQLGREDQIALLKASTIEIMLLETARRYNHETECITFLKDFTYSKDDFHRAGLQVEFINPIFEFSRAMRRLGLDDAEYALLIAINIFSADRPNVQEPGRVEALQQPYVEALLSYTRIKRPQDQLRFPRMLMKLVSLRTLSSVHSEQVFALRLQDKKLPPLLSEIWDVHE
hcDAF12 conf = confirmation of H. contortus DAF-12 agonists | shares compounds with hcDAF-12 act | HEK293 hcDAF-12 lit1-tk-luc reporter, luminescence; % of Δ7-dafachronic acid response | activation, % at 6.8 µM | actives 61% (n = 3,400) | AID 743032;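 active = mean activation across triplicate tests above the threshold derived from the earlier primary screen, cut at about 5.5% in these data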
A number is an active result; – = inactive; ? = inconclusive; · = not tested or not shown. The list is not random: actives were taken first. Their share in the collection is about 4.1%.

SMILES | DAX1 inh-1 | hcDAF-12 act | ssDAF-12 act | PolyA inh | DAX1 inh-2 | hgDAF12 agonist | LXR ag | hcDAF12 conf
CCOc1ccc2ccccc2c1/C=N/NC(=O)CNC(=O)Cc1ccccc1 | – | – | – | – | – | – | · | ·
O=C(NC(=S)N1CCCc2ccccc21)c1ccccc1 | – | 8.3 | – | – | – | – | – | 9.2
Nc1nc(Cl)nc2c1ncn2[C@@H]1O[C@H](CO)[C@@H](O)[C@@H]1F | · | – | – | · | – | – | · | ·
O=C(Nc1ccccc1C(=O)Nc1ccccc1)c1ccccc1F | – | – | – | – | – | – | · | ·
COC(=O)c1ccc2nc(-c3ccc(S(C)(=O)=O)cc3)cn2c1 | – | – | – | – | – | – | · | ·
N#C/C(=C\Nc1ccc2cn[nH]c2c1)c1nc(-c2ccc(Cl)cc2)cs1 | – | 7.3 | – | – | – | – | – | –
O=C(O)C1CCCN(C(=O)/C=C/c2ccccc2)CC1 (centres undefined) | · | – | – | · | – | – | · | ·
CC(C)(C)n1ncc2c(=O)n(Cc3cccc(Cl)c3)cnc21 | – | – | – | – | – | – | · | ·
CC(COc1ccc(OC(F)(F)F)cc1)CN1CCC(C(O)(c2ccccc2)c2ccccc2)CC1 (centres undefined) | · | – | – | · | – | – | · | ·
Cc1c(Cl)c([N+](=O)[O-])nn1CC(=O)N1CCCC1 | – | – | – | – | – | – | · | ·
CC(=O)N1C(=O)/C(=C2\SC(=S)N(c3c(C)n(C)n(-c4ccccc4)c3=O)C2=O)c2ccccc21 | – | 9.3 | 1.2 | – | – | – | – | –
COc1ccc(C(=O)CSc2nnc(-c3cccs3)o2)cc1OC | · | – | – | · | – | – | · | ·
COc1ccc(/C=N\n2nnc3ccccc32)cc1 | – | 9.1 | 0.9 | – | 4.2 | – | – | 7.7
Cn1ncc(Cl)c1C(=O)Nc1nc2ccc(Cl)cc2s1 | – | 8.5 | 1.1 | – | – | 12.2 | – | 10.2
COc1ccccc1Cc1c(-c2ccccc2)nc2c3ccccc3ccn12 | · | 6.6 | 1.4 | · | – | – | – | 6.0
Cc1cc(=O)oc2ccc(OC(=O)CN3C(=O)c4cccc([N+](=O)[O-])c4C3=O)cc12 | – | 8.8 | – | – | – | – | – | –
CC(=O)c1c(C)oc2c1cc(O)c1ccccc12 | – | – | – | – | – | – | · | ·
O=C(/C(=C(\[O-])c1ccccc1)[n+]1ccc2ccccc2c1)c1ccccc1 | – | 8.1 | – | – | – | – | – | –
COCc1c(C(=O)Nc2ccc(Cl)cc2F)oc2ccccc12 | – | – | – | – | – | – | · | ·
O=C(Nc1ccccc1)n1cc(-c2ccccn2)c(N2CCOCC2)n1 | – | 7.2 | 2.2 | – | – | – | – | –
N#C/C(=C(/O)CN1CCCC1)c1nc(-c2ccccc2)cs1 | 5.3 | 8.8 | – | – | – | 12 | – | –
COC(=O)N(C)c1nc2ccccc2s1 | – | – | – | – | – | – | · | ·
O=c1c2ccccc2cnn1-c1ccc(Br)cc1 | – | 11 | 2.1 | – | 3.9 | 16 | – | 12
CC1=NN(c2ccccc2)C(=O)C1N=Nc1ccccc1 (centres undefined) | – | 8.0 | – | – | – | – | – | 11.4
CC1CCc2c(nc3sc4c(c3c2N)CCCC4)C1 (centres undefined) | – | 7.1 | – | – | – | 21 | – | –
SMILES | DAX1 inh-1 | hcDAF-12 act | ssDAF-12 act | PolyA inh | DAX1 inh-2 | hgDAF12 agonist | LXR ag | hcDAF12 conf
CCOc1cc(C(=O)N/N=C/c2cn(-c3ccccc3)nc2-c2cc3ccccc3o2)cc(OCC)c1OCC | – | 7.9 | – | · | – | – | – | 5.8
Cc1cc2[nH]c3c4ccccc4nc(C)c3c2cc1C | – | – | – | · | – | – | · | ·
COc1cccc(C(=O)Nc2ccc(NC(=O)C3C4C=CC(C4)C3C(=O)O)cc2)c1 (centres undefined) | – | 12.3 | 1.0 | ? | – | 10.5 | – | –
O=C(NCCSCc1ccco1)Nc1ccccc1 | – | 9.8 | – | – | – | – | – | –
Cc1ccc(N(CCC#N)C(=O)COC(=O)C2CCN(S(=O)(=O)c3ccc4c(c3)OCCO4)CC2)cc1 | – | – | – | – | – | – | · | ·
O=C(O)c1cc(-c2c[nH]c3ccccc23)nc2cc3ccccc3cc12 | · | 8.7 | 1.6 | – | – | – | – | 9.0
CCOc1ccc(/C=N/NC(=O)CC(=O)NCc2ccccc2)cc1 | – | – | – | – | – | – | · | ·
COc1ccc(C(OCC(O)CN2CCC(O)CC2)c2ccc(OC)cc2)cc1 (centres undefined) | – | 10 | – | – | – | – | – | –
COc1ccc(N=Nc2ccc3ccccc3c2)c(O)c1 | – | 8.1 | – | – | – | – | – | 12
CSc1nsc(/C=C/Nc2ccc(C)c(C)c2)c1C#N | – | – | – | – | – | – | · | ·
Cc1cc(C)c2c(N)c(C(=O)Nc3ccc(C)c(C)c3)sc2n1 | 8.0 | 8.3 | 1.6 | – | – | – | – | 9.5
Cc1cc(C)c(S(=O)(=O)c2cccc(Cl)c2)c(=O)[nH]1 | – | – | – | – | – | – | · | ·
Nc1nc(-c2ccccc2)ns1 | – | 6.9 | – | · | – | – | – | 6.1
Cc1cccc(Nc2nnc(SC/C(O)=C(\C#N)c3nc4ccccc4[nH]3)s2)c1 | – | 7.2 | 1.5 | – | – | – | – | 7.0
COc1ccc(NCC(=O)N/N=C/C=C\c2ccccc2)cc1 | – | 7.6 | – | – | – | – | – | –
O=C(NC(=S)Nc1cc([N+](=O)[O-])ccc1Cl)c1ccccc1 | – | 6.6 | – | – | – | – | – | 6.0
O=C(c1ccc(NC2=NC3CS(=O)(=O)CC3S2)cc1)N(CCO)Cc1ccccc1 (centres undefined) | – | – | – | – | – | – | · | ·
Cc1cc(NC(=O)CSc2nc3c(sc4ccccc43)c(=O)n2CCc2ccccc2)n[nH]1 | – | – | – | – | – | – | · | ·
O=C(NC(=S)Nc1nc2ccccc2s1)c1cccs1 | 5.1 | 13.1 | – | – | – | – | – | 16.6
CCn1c2ccccc2c2cc(NC(=O)COC(=O)c3cc(F)ccc3C)ccc21 | · | – | – | · | – | – | · | ·
O=C(Nc1nc2ncccn2c1-c1ccccc1)c1ccccc1 | · | – | – | · | – | – | · | ·
COc1ccc(NC(=S)NCc2ccc(F)cc2)c(OC)c1 | – | – | – | – | – | – | · | ·

Compound activity deposited in PubChem by several laboratories.
